Only some compounds are listed: those with a hit (about 8.1% of all), similar ones and a draw of the others.
ClpP mod = qHTS Assay for Activators of ClpP; actives 1.9% (n = 340,000); Potency, µM (series often up to 57.5 µM), for inactives: at the top dose activity change, negative = active; ATP-dependent Clp protease proteolytic subunit (Bacillus subtilis (strain 168)), P80244; AID 651965, 2013; purified B. subtilis ClpP, FRET peptide cleavage, 20 min; active means well fitted falling curve with a large enough effect; inconclusive means small, poorly fitted or top-dose-only effect; inactive means no such curve, though single readings can be large or run the other way; further: the source files actives as falling curves though it sought activators and does not explain the sign; nearly all actives have a fitted effect of over 65% in size
Target sequence (P80244 whole entry, looked up): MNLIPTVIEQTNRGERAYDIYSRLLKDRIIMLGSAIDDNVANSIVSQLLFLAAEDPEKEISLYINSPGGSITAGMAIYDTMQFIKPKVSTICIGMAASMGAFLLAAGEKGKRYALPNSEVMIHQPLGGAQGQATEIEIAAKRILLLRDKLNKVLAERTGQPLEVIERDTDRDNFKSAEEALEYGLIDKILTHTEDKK
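Buffer: 100 mM Tris/HCl pH8, 100 mM KCl, 0.05% low protease BSA, 2.5% glycerol, 0.01% Tween-20. ClpP 10 microg/mL final; 20 min RT; delta FRET normalized to ADEP and DMSO controls.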
Sfp inh = qHTS Assay for Inhibitors of Bacillus subtilis Sfp phosphopantetheinyl transferase (PPTase) | Biochemical Sfp PPTase activity, qHTS | Potency, µM, for the others: largest response in the series, negative = inhibition, most hits filed as inhibitors | actives 3.5% (n = 310,000) | AID 1490, 2009;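 further: the enzyme is Sfp with the accession as filed and its product quenches rhodamine fluorescence; 0% = enzyme reaction without inhibitor and -100% = no enzyme wells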
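Buffer: 50 mM Hepes-Na pH 7.6, 10 mM MgCl2, 0.01% Nonidet P-40, 0.01% BSA. Enzyme 15 nM, pre-exposed to compound 15 min; substrates then added and fluorescence change tracked over 30 min.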
Gal4-VP16 FLuc = VP16 counterscreen qHTS for inhibitors of ROR gamma transcriptional activity | Drosophila S2 Gal4-VP16 UAS-luciferase, luminescence, 20 h | Potency, µM (titrated, usually from 53.6 µM), for inactives: at the top dose activity, negative = inhibition, most hits filed as inhibitors | actives 3.5% (n = 310,000);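 further: Gal4-VP16 expression switched on by copper sulfate through the metallothionein promoter; on the % scale 0 is the no-effect control and ±100 the full control effect; nearly all actives have a fitted effect of over 50% in size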
RORg inh = qHTS for inhibitors of ROR gamma transcriptional activity; Drosophila S2 Gal4-RORgamma UAS-luciferase reporter, 20 h; Potency, µM (highest dose often 53.6 µM), without a hit: at the highest dose activity change, negative = inhibition, hits mostly inhibitors; actives 5.4% (n = 310,000); AID 2551, 2010; further: on the % scale 0 is the no-effect control and ±100 the full control effect; nearly all actives have a fitted effect of over 60% in size
Target sequence (P51450 whole entry, looked up, the tested form may be a part): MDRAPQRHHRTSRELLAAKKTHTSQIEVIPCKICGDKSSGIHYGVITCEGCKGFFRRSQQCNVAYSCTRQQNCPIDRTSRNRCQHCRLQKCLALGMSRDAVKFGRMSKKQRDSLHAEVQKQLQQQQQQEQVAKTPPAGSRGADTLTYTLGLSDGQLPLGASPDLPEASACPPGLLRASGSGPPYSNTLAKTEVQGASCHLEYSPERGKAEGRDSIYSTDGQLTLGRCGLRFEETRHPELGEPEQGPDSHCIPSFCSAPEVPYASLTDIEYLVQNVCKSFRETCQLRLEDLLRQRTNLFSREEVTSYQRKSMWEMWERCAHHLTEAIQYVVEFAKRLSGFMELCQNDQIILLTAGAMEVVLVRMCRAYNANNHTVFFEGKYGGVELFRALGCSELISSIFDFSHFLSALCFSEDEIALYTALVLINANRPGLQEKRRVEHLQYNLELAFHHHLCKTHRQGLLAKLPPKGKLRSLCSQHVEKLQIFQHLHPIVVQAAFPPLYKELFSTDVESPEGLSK
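Schneider cells (Drosophila), stable Gal4 DBD–ROR gamma + UAS-luc; 1 hr cmpd preincubation; Cu2+ induction 700 uM final; 20 hr ambient; luminescence.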
Epigenetic derep = Quantitative High-Throughput Screen for Regulators of Epigenetic Control. Potency, µM (titrated, usually from 53.9 µM), without a hit: top-dose GFP activation, actives largely listed as activators. AID 1865, 2009. actives 0.2% (n = 280,000). murine LDR cells, GFP reporter derepression, 30 h; further: % of control where 0% means no effect; nearly all actives have a fitted effect of over 60% in size
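In this reporter-derepression format, murine cells bearing a silenced integrated CMV-GFP locus incubate with test compound (30 h, 37 C), then are washed and imaged; fluorescent objects of 20–120 um count as induced cells.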
PINK1 expr mod = A Quantitative High throughput Screen to Identify Chemical Modulators of PINK1 Expression. AID 624263, 2012. PINK1 immunofluorescence, high-content cytometry, 24 h. Potency, µM (series often up to 76.6 µM), without a hit: at the highest dose activation (PINK1 increase), most hits filed as activators. actives 0.2% (n = 410,000); active means well fitted activation curve with a large enough effect; inconclusive means small, poorly fitted or top-dose-only effect; cell line not stated here; further: % of control where 0% means no effect; nearly all actives have a fitted effect of over 65% in size
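PINK1 protein, normally rapidly degraded, was detected by immunofluorescence after 24 hour compound treatment of a stable cell line. Titration data (5 concentrations) came from laser-scanning cytometry, with CCCP-treated wells as controls.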
An asterisk follows results filed as active; ? = inconclusive; nt = no result given; [ ] = dose if it differs, or a comment. Unless noted, the call rests on the fitted dose curve; in most records, active means well fitted curve in the direction sought with a large enough effect; inconclusive means small, poorly fitted or top-dose-only effect, or another doubt; inactive means no such curve, though single readings can be large; an effect the other way counts as inactive or inconclusive. Potency means the concentration at half of the fitted maximal effect.

SMILES | ClpP mod | Sfp inh | Gal4-VP16 FLuc | RORg inh | Epigenetic derep | PINK1 expr mod
CC(Sc1nc2cc([N+](=O)[O-])ccc2n1-c1ccc(F)cc1)C(=O)NCc1ccc2c(c1)OCO2 (stereo not drawn) | ? | 2.24µM* | ? | 22.5%[10 µM] | -1.1% | -0.1%
CCCNc1nc(NCC)nc(OC)n1 | -5.7% | 6.6% | -1.1% | 10.3% | 1.9% | 0.2%
c1ccc(CC[C@@H]2CC[C@@H](CCc3ccccc3)N2)cc1 | 1.1% | nt | nt | nt | nt | 14.6%
CCOC(=O)C1=C(C)NC(=S)N(C(C)=O)C1c1ccc(Cl)cc1 (stereo not drawn) | -1.6% | 0.1% | 17.8µM* | 7.94µM* | -2.0% | -3.7%[38.3 µM]
O=C(COc1ccc(Cl)cc1Cl)NCc1ccco1 | -0.6% | 9.4% | -17.9% | ? | 1.0% | 0.6%
NC(=S)N/N=C/c1cccc(/C=N/NC(N)=S)c1 | nt | -28.3% | 0.1% | -23.4% | 2.1% | -3.9%
COC(=O)c1ccccc1NC(=O)C1CCCC1 | -27.3% | 9.6% | -13.9% | -0.3% | -7.5% | 5.4%
CN(C)CCNc1oc(-c2cccc(Cl)c2)nc1C#N | 15.8µM* | 10.5% | 10.5% | -23.0% | -2.4% | -5.8%[38.3 µM]
COC(=O)c1ccccc1NC(=O)C1CC=CCC1C(=O)O (stereo not drawn) | 22.4µM* | 14.1% | -5.0% | -2.7% | -11.1% | -1.5%
CCOCCc1nn2c(=O)cc(COC(=O)c3ccccc3NC(=O)c3cccs3)nc2s1 | -28.6% | nt | nt | nt | -3.4% | 0.2%
CCOc1ccc(Nc2c(S(=O)(=O)c3ccccc3)cnc3ccc(F)cc23)cc1 | -2.6% | nt | nt | nt | 2.5% | -0.8%
CCN(CC)c1ccc(CNCCCSc2nnnn2C)cc1 | -3.7% | nt | nt | nt | 0.0% | -0.9%
Cc1cc(/C=N/NC(N)=S)c(O)c(/C=N/NC(N)=S)c1 | nt | 11.3% | 0.447µM* | 0.199µM* | 1.1% | 44.7µM*
COC(=O)c1ccc(NC(=S)N2CCC(C(N)=O)CC2)cc1 | -1.7% | 31.6µM* | -0.8% | 25.5% | -1.0% | -0.8%
COC(=O)CSc1nc(C)cc(Oc2ccccc2)n1 | 0.0% | 13.0% | -0.3% | 10.1% | 1.9% | -0.1%
COc1ccc(S(=O)(=O)Nc2ccc(F)cc2)cc1N(C)S(=O)(=O)c1ccc(Cl)cc1 | 0.2% | -12.5% | -10.7% | -1.8% | 1.0% | nt
CCOC(=O)Cn1nc(/C=C/c2ccc(C)cc2)ccc1=O | 31.6µM* | -6.0% | 5.8% | 33.0% | 4.3% | -2.8%
O=C(NCc1ccccc1)c1sc(=S)n2c1[nH]c(=O)c1ccccc12 | 1.1% | 8.4% | -6.5% | 1.7% | -0.1% | 19.0%
CCOC(=O)C1=C(C)N=c2s/c(=C\c3cccc(OCC(=O)O)c3)c(=O)n2C1c1ccccc1OC (stereo not drawn) | 0.1% | 79.4µM* | -2.5% | 16.1% | nt | 1.9%
CC1CCN(C(=O)/C(=C/c2ccccc2Cl)c2ccccc2)CC1 | 0.2% | 79.4µM* | ? | -10.2% | -0.9% | -1.7%
CCOC(=O)c1c(-c2ccc(F)cc2)csc1NC(=O)C1CCCO1 (stereo not drawn) | nt | 22.4µM* | 6.8% | 13.4% | 6.3% | 6.7%
CC(=O)c1c(N2CCN(c3ccccc3)CC2)nc(=S)n(-c2ccccc2)c1C | -1.5% | 79.4µM* | 0.6% | 13.7% | 0.5% | -0.4%
COc1cc(OC)c(OC)cc1/C=N/n1c(COc2ccccc2)n[nH]c1=S | -3.7% | 44.7µM* | -8.8% | -38.5% | nt | 3.6%
O=C(CCC(=O)c1ccc(Cl)cc1)OCC(=O)c1ccccc1 | 31.6µM* | -4.2% | -14.5% | 26.3% | -1.1% | 2.2%
S=C(NCCc1ccccc1)N1CCCC1 | 0.4% | nt | nt | nt | nt | 2.1%
SMILES | ClpP mod | Sfp inh | Gal4-VP16 FLuc | RORg inh | Epigenetic derep | PINK1 expr mod
O=C(CO/N=C/c1c(Cl)cccc1Cl)NNC(=O)c1cccc(Cl)c1 | 2.6% | 14.1% | 1.7% | -15.6% | 1.1% | 2.8%
O=C(NNC(=O)C1CCCCC1)c1ccco1 | nt | 17.1% | -0.4%[10 µM] | 4.4% | -1.1% | -0.4%
COC(=O)C1=C(C)N(C)C(=S)NC1c1ccc(Cl)cc1 (stereo not drawn) | nt | 9.9% | 11.2µM* | 7.94µM* | 2.1% | -0.9%
N#Cc1ccsc1NC(=O)CCc1ccccc1 | nt | 8.0% | ? | ? | -0.9% | 9.9%
O=C(C1CCCCC1)N(Cc1nc2sc3c(c2c(=O)[nH]1)CCCC3)Cc1cccs1 | ? | 10.0% | ? | 11.2µM* | -0.8% | 18.1%
CCn1c(C)nc2cc(C(=O)NNC(=O)c3ccc(C)cc3)ccc21 | -19.1% | nt | nt | nt | nt | 2.5%
Cc1cc(Cl)ccc1NC(=O)Cn1nc(C)c2c(C)n(-c3ccccc3)nc2c1=O | -3.2% | nt | nt | nt | -1.9% | 0.7%
CCOC(=O)COc1ccccc1C1Nc2ccccc2C(=O)N1c1cccc(Cl)c1 (stereo not drawn) | 25.1µM* | 1.1% | ? | ? | 2.5% | 0.9%[38.3 µM]
CC1=C(C(=O)OC(C)C)C(c2ccccc2)NC(=S)N1C (stereo not drawn) | -0.7% | -2.8% | ? | 14.1µM* | -1.6% | 4.3%
O=C1N/C(=N/NC(=O)c2cccc3ccccc23)S/C1=C\c1ccccc1OCc1ccccc1 | 0.8% | -4.0% | ? | 0.631µM* | -3.4% | -1.5%
COc1cc(-c2nn3c(Cc4ccccc4)nnc3s2)cc(OC)c1OC | ? | ? | -14.1% | -7.0% | -0.9% | 1.0%[38.3 µM]
Cc1ccc(C)c(NC(=O)Cn2c(=O)n(Cc3nc(C)no3)c(=O)c3cc4c(cc32)OCO4)c1 | ? | nt | nt | nt | -1.5% | 0.0%
CCn1c2ccccc2c2cc(CN3CCN(C(=O)c4ccco4)CC3)ccc21 | -16.3% | 56.2µM* | ? | ? | 3.7% | 2.2%
O=C(c1ccc2nc3ccccc3c(=O)n2c1)N1CCN(Cc2ccc3c(c2)OCO3)CC1 | 20µM* | 11.9% | -6.0% | 20.4% | -1.2% | ?
COc1ccccc1OCCn1cc(/C=N/NC(N)=S)c2ccccc21 | -5.9% | -8.3% | 2µM* | 0.501µM* | 6.2% | -0.7%
Cc1ccc(S(=O)(=O)C/N=C(/NC(=S)N(c2ccccc2)c2ccccc2)c2ccccc2)cc1 | 0.4% | 31.6µM* | ? | ? | -4.1% | nt
CCN(CC)Cc1c(O)ccc2c(=O)c(Oc3ccccc3OC)c(C)oc12 | 3.8% | 15.3% | ? | 7.2% | 1.1% | 0.4%
